Here are results for eight compounds from ChEMBL document CHEMBL1961873, “Compounds: GSK PKIS; Assays: Nanosyn kinase panel” (2012).

In test [1] the target is T1, Serine/threonine-protein kinase D2 (Homo sapiens) (UniProt Q9BZL6).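 Further: mean value of PRKD2 inhibition, from the GSK PKIS screening panel.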
T1 sequence (whole entry): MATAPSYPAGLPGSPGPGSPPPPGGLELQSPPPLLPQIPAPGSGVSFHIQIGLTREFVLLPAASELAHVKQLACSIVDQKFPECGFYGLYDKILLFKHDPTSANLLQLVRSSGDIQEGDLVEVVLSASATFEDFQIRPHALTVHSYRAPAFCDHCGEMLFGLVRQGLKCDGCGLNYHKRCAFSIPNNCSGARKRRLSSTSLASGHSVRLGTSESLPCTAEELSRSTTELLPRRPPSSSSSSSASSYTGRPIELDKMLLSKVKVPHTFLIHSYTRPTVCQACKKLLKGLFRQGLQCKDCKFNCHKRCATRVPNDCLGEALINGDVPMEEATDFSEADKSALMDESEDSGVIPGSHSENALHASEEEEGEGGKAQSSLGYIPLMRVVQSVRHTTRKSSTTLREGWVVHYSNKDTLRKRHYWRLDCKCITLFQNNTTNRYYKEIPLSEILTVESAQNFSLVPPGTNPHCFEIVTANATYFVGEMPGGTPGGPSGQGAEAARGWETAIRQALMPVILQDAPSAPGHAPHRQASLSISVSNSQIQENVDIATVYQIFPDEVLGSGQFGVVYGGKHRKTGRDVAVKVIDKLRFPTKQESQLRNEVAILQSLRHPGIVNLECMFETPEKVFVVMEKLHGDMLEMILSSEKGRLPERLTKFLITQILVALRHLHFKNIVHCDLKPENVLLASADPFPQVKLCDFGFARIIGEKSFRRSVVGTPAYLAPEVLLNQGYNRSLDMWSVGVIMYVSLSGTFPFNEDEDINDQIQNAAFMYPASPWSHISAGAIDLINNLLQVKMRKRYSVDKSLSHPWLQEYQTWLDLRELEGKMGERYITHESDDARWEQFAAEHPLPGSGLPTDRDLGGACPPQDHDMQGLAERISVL
Particulars: at 1 µM.

Test [2] addresses T2, Serine/threonine-protein kinase D3 (Homo sapiens) (UniProt O94806).
T2 sequence (whole entry): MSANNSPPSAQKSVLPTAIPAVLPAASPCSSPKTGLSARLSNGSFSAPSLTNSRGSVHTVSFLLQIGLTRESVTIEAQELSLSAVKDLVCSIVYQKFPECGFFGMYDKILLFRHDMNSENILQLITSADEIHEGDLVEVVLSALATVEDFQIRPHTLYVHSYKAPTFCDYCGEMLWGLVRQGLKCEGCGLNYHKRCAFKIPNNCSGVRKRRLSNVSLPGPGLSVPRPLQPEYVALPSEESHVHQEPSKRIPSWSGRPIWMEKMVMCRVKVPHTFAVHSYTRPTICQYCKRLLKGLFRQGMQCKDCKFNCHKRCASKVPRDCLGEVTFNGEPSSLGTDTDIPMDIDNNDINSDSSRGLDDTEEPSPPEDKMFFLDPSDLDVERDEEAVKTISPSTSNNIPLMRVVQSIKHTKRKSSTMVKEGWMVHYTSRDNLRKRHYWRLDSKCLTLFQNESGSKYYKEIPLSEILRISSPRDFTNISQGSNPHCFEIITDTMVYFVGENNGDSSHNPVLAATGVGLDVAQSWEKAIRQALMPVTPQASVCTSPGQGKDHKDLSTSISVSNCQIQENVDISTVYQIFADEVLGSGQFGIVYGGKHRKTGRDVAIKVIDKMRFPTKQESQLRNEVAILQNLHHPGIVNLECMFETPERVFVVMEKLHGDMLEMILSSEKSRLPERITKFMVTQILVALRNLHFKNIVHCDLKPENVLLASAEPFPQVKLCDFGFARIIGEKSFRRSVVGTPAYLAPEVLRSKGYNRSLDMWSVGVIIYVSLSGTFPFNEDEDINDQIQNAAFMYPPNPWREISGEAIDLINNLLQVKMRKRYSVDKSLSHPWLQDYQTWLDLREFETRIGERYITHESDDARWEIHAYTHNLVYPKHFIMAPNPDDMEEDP
As to conditions: at 0.1 µM.

Test [3] addresses T2, Serine/threonine-protein kinase D3 (Homo sapiens). As to conditions: at 1 µM.
Test [4] addresses T3, cGMP-dependent protein kinase 1 (Homo sapiens) (UniProt Q13976).
T3 sequence (whole entry): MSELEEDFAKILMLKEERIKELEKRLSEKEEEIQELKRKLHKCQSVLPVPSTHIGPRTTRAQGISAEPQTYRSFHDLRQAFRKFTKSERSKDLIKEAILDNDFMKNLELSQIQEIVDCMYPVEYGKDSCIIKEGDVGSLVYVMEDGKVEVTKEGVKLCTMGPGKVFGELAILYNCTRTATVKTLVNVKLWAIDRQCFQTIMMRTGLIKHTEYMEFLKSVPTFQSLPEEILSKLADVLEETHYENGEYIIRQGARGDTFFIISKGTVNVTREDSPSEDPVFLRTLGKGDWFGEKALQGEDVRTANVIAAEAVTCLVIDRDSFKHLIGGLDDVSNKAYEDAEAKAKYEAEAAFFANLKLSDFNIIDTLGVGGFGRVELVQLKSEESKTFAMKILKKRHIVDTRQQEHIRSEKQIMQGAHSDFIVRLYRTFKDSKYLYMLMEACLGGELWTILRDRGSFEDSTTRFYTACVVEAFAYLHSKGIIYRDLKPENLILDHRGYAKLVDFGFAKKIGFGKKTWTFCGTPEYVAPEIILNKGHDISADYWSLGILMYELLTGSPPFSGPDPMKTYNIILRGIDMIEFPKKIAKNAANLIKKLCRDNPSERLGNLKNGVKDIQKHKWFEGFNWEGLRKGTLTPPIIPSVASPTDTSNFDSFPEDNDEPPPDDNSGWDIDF
Particulars: at 0.1 µM.

The target of test [5] is T3, cGMP-dependent protein kinase 1 (Homo sapiens). As to conditions: at 1 µM.
The target in test [6] is T4, cGMP-dependent protein kinase 2 (Homo sapiens) (UniProt Q13237).
T4 sequence (whole entry): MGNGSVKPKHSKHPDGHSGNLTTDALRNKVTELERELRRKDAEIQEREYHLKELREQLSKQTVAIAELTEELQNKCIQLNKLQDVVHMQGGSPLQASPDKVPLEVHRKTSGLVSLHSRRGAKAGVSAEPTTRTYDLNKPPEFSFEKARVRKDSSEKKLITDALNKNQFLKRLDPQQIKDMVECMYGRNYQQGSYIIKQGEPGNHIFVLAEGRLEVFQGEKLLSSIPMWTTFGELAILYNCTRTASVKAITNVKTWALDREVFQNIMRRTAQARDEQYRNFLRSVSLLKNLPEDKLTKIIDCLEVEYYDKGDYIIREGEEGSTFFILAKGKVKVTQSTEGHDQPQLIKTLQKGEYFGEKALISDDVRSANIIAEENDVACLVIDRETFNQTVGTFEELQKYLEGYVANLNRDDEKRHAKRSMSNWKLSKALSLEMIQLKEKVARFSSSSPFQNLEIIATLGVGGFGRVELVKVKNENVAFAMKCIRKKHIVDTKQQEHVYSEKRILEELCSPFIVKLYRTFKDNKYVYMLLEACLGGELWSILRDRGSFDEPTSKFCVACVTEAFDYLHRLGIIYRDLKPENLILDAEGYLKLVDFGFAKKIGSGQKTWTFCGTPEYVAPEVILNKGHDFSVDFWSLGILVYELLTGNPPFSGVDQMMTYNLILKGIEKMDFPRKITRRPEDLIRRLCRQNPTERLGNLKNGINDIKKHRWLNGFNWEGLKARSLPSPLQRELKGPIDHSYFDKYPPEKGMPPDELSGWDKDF
As to conditions: at 0.1 µM.

Test [7] deals with T4, cGMP-dependent protein kinase 2 (Homo sapiens). As to conditions: at 1 µM.
Test [8] addresses T5, cAMP-dependent protein kinase catalytic subunit PRKX (Homo sapiens) (UniProt P51817).
T5 sequence (whole entry): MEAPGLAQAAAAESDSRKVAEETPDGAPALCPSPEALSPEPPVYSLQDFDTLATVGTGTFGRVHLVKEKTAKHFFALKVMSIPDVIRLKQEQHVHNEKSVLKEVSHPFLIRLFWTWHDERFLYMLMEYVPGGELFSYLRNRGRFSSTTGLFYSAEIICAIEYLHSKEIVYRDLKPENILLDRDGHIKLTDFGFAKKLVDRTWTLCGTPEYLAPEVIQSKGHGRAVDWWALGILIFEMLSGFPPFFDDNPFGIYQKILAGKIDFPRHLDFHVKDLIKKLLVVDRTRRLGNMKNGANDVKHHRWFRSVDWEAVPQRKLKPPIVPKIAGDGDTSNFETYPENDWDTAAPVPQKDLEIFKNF
Particulars: at 0.1 µM.

Test [9] addresses T5, cAMP-dependent protein kinase catalytic subunit PRKX (Homo sapiens). As to conditions: at 1 µM.
Test [10] has as its target Rho-associated protein kinase 1 (Homo sapiens) (UniProt Q13464). Particulars: at 0.1 µM.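 Further: values are mean percent inhibition of ROCK1.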

Several values for one entry are separate records, joined by “and”; a condition that tells them apart may be missing. Equal values may be shown once.

A word on the inhibition: it is the change of the read-out against control, counted positive when it falls.

Chain of Rho-associated protein kinase 1 (Homo sapiens) (Q13464 2-1354 limits assumed): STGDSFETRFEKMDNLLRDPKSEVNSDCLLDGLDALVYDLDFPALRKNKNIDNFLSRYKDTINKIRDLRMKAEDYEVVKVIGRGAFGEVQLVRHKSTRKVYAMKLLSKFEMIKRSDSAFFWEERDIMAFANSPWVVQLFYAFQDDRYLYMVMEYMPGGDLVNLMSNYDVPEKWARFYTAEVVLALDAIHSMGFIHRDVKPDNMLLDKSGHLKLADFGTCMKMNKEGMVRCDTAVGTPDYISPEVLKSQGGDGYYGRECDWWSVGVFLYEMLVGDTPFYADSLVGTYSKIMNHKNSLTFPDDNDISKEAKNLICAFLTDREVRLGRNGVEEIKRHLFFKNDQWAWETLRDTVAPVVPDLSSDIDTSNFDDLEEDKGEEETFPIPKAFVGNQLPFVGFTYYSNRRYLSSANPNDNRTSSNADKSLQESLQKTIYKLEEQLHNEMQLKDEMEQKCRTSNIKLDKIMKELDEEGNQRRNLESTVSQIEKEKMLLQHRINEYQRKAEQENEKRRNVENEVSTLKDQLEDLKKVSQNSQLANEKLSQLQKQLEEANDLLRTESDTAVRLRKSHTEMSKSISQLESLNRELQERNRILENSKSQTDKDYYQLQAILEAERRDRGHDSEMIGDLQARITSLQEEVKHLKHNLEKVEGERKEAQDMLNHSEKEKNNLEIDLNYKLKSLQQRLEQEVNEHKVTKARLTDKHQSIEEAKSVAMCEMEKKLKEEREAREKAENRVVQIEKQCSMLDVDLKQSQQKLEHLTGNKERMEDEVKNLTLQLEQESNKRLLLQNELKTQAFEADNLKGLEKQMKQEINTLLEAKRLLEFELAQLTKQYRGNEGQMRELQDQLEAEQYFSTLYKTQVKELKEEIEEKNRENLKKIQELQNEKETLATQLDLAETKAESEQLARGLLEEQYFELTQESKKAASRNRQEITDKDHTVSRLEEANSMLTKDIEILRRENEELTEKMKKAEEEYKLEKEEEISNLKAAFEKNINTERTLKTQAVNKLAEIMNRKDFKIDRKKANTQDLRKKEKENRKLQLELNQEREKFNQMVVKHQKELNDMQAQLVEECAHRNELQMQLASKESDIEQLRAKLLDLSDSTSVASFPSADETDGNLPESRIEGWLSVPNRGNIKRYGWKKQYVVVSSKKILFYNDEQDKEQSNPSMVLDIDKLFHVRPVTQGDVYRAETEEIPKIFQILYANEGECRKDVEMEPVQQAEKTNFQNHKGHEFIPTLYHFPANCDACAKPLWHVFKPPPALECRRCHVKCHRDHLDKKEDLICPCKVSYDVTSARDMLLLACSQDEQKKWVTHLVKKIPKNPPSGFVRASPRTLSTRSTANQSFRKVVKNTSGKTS

On to `CN1CCC(C(=O)Nc2n[nH]c3nc(-c4ccc(O)cc4)c(Br)cc23)CC1`, for which the inhibition in test [1] is 4.6% and 3.02%; in test [2], 1.49% and 1.43%; in test [3], 3.3% and 2.68%; in test [4] it was 2.6% and 0.38%; in [5], 8.03% and 6.39%; in [6], 2.67% and 0.36%. In addition, the inhibition was 8.41% and 4.33% in test [7]; 3.06% and 1.23% in [8]; 6.6% and 1.62% in [9]; 1.28% and -0.29% in test [10].
Take `COC(=O)Nc1nc2ccc(Oc3ccc(NC(=O)Nc4cc(C(F)(F)F)ccc4F)cc3)cc2s1`: the inhibition in test [1] came out at 1.09%; in test [2], 0.52%; in [3], 0.53%; in [4], 1.65%; in test [5], 2.05%; in test [6], 1.07%. Further, the inhibition in [7] is 1.92%; in [8], 0.15%; in test [9] it was -0.17%; in test [10] it was 0.74%.
As for `CCN1CCC(C(=O)Nc2n[nH]c3nnc(-c4cccc(F)c4F)cc23)CC1`, the inhibition was 0.06% in test [1]; -0.39% in test [2]; -0.3% in test [3]; 0.16% in [4]; 0.21% in [5]; -1.12% in test [6]. The inhibition was 0.85% in [7], 0.8% in test [8], 0.57% in test [9] and -0.76% in [10].
`COc1ccccc1-c1cc(/C=C2\C(=O)Nc3ncc(Br)cc32)cc(Br)c1O`: the inhibition came out at 6.48% in test [1]; 5.02% in [2]; 6.21% in test [3]; 2.01% in [4]; 5.3% in test [5]; 1.73% in test [6]. For the same compound, the inhibition in test [7] amounted to 5.97%; in test [8], 0.16%; in test [9], 0.16%; in test [10] it was 0.21%.
As to `CCCNc1cccc(-n2ncc3c(N/N=C/c4ccncc4)ncnc32)c1`, the inhibition in test [1] stood at 1.21%; in test [2], 0.66%; in [3], 0.02%; in [4], 0.73%; in test [5] it was 2.57%; in test [6], 2.7%. For the same compound, the inhibition in [7] amounted to 4.72%; in test [8] it was 2.18%; in [9], 4.42%; in test [10], 2.35%.
Turning to `CNC(=O)c1cncc(/C=C/c2ccccc2C)c1`, the inhibition in test [1] worked out at 3.79%; in [2] it was 3.31%; in [3], 4.34%; in [4], 4.05%; in test [5] it was 5.68%; in [6], 2.97%. Also, the inhibition was found to be 5.05% in test [7], 3.99% in test [8], 6.15% in test [9] and 1.2% in test [10].
As for `O=C(O[C@H]1CN[C@H](C#Cc2cc3ncnc(Nc4ccc5c(cnn5Cc5ccccc5)c4)c3s2)C1)N1CCOCC1`, the inhibition in [1] is 1.12%; in test [2] it was 0.01%; in test [3], 1.45%; in test [4], -0.48%; in test [5], -0.54%; in test [6], -0.72%. The inhibition was 0.09% in test [7], -0.58% in [8], -0.71% in test [9] and -2.14% in [10].
As to `Nc1ncnc2occ(-c3ccc(NC(=O)Nc4cc(C(F)(F)F)ccc4F)cc3)c12`, the inhibition was 1.3% and 0.14% in test [1]; 2.15% and -1.96% in test [2]; 1.95% and -2.28% in test [3]; 2.47% and 0.31% in test [4]; 1.42% and 0.75% in test [5]; 1.4% and 0.27% in test [6]. In addition, the inhibition in [7] is 2.16% and 1.02%; in [8] it was 0.81% and 0.1%; in [9] it was -1.13% and -0.05%; in [10], 1.07% and 0.31%.
